Shown are actives, neighbours in structure and some others; about 4.2% of the full set was active somewhere.
TCR act: Activators of T cell receptors: qHTS campaign | primary human leukocytes, anti-CD3, IL-2 HTRF, 48 h | Potency, µM (titrated, usually from 9.22 µM), for the others: at the top dose activation of IL-2 secretion, actives largely listed as activators | 330,000 tested, under 10 active | AID 504894, 2011; further: % of control where 0% means no effect
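Activity was scored as IL-2 release from primary human leukocytes given only a TCR signal (a-CD3 beads) plus compound for 48 hr. Detection used a two-antibody HTRF format read at 665nm.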
uPA surface inh: qHTS for Inhibitors of Cell Surface uPA Generation; cell surface uPA generation assay, qHTS; Potency, µM (highest dose often 38.3 µM), for the others: at the top dose activity change, negative = inhibition, usual class: inhibitors; 0.31% of 330,000 active; active means well fitted inhibition curve with a large enough effect; inconclusive means small, poorly fitted or top-dose-only effect; inactive means no such curve, though single readings can be large or run the other way; tested in mouse RAW 264.7 cells; further: potency means the concentration at half of the fitted maximal effect; on the % scale 0 is the no-effect control and ±100 the full control effect; nearly all actives have a fitted effect of over 55% in size
Sfp inh: qHTS Assay for Inhibitors of Bacillus subtilis Sfp phosphopantetheinyl transferase (PPTase); 4'-phosphopantetheinyl transferase ffp (Bacillus subtilis), Q9F4F7; Biochemical Sfp PPTase activity, qHTS; Potency, µM, for inactives: largest response in the series, negative = inhibition, usual class: inhibitors; 3.5% of 310,000 active; AID 1490, 2009;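 further: the enzyme is Sfp with the accession as filed and its product quenches rhodamine fluorescence; potency means the concentration at half of the fitted maximal effect; 0% = enzyme reaction without inhibitor and -100% = no enzyme wells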
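Buffer: 50 mM Hepes-Na pH 7.6, 10 mM MgCl2, 0.01% Nonidet P-40, 0.01% BSA. Enzyme 15 nM, pre-exposed to compound 15 min; substrates then added and fluorescence change tracked over 30 min.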
ClpP mod: qHTS Assay for Activators of ClpP; Potency, µM (highest dose often 57.5 µM), inactives show at the highest dose activity change, negative = active; AID 651965, 2013; purified B. subtilis ClpP, FRET peptide cleavage, 20 min; 1.9% of 340,000 active; active means well fitted falling curve with a large enough effect; inconclusive means small, poorly fitted or top-dose-only effect; inactive means no such curve, though single readings can be large or run the other way; further: potency means the concentration at half of the fitted maximal effect; the source files actives as falling curves though it sought activators and does not explain the sign; nearly all actives have a fitted effect of over 65% in size
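Purified B. subtilis ClpP, 10 microg/mL final in Tris/HCl pH8 with KCl, BSA, glycerol and Tween-20, cleaved an Abz/nitrotyrosine-quenched decapeptide. Fluorescence (ex 320, em 430) was read at 0 and 20 min at room temperature. Delta was normalized to 5.8 microM ADEP and DMSO/no-enzyme controls.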
Starred values were filed as active, the others as inactive; ! = a repeat was not active; [ ] = dose if it differs, or a comment. Unless noted, the call rests on the fitted dose curve; in most records, active means well fitted curve in the direction sought with a large enough effect; inconclusive means small, poorly fitted or top-dose-only effect, or another doubt; inactive means no such curve, though single readings can be large; an effect the other way counts as inactive or inconclusive.

How did CCCCNc1c(-c2ccc(OC)c(SC(C)CC)c2)nc2cc(C)ccn12 (stereo not drawn) do in these assays?
TCR act: -2%; uPA surface inh: -20%; ClpP mod: 27µM*!

Results for O=c1c2oc3ccccc3c2n(Cc2ccccc2F)c(=O)n1Cc1ccc2c(c1)OCO2 ?
ClpP mod: 25µM*

How did COc1ccc(CN2CCN(Cc3c[nH]c4ccccc34)CC2)cc1 do in these assays?
TCR act: 2%; uPA surface inh: -12%; Sfp inh: 50µM*

What do the screens show for `Cc1nc2ccn(Cc3cccnc3)c(=O)c2cc1C(=O)NCc1ccc(Cl)cc1`?
ClpP mod: 13µM*

Results for O=S(=O)(Nc1ccc(F)c(C(F)(F)F)c1)c1ccc(N2CCCCS2(=O)=O)cc1 ?
ClpP mod: -2%

Results for O=C(NCc1cccc(C(F)(F)F)c1)N1CCN(C(=O)c2ccccc2)CC1 ?
TCR act: 4%; uPA surface inh: 1%; ClpP mod: 2%

Results for CCCCn1c(N)c(N(Cc2ccccc2)C(=O)COc2ccccc2F)c(=O)[nH]c1=O ?
TCR act: -2%; uPA surface inh: 13%; ClpP mod: -2%

How did Cc1ccc(-n2c(-c3ccco3)n[nH]c2=S)cc1 do in these assays?
uPA surface inh: 5%; Sfp inh: 79µM*

What do the screens show for `CCCCOc1ccc(C(=O)NNC(=O)C2C3C=CC(C3)C2C(=O)O)cc1` (stereo not drawn)?
TCR act: -2%; uPA surface inh: -17%; Sfp inh: 45µM*; ClpP mod: 0%

Results for CCNC(=S)NNc1nc(N2CCOCC2)nc(N2CCOCC2)n1 ?
uPA surface inh: -2%; Sfp inh: 14µM*

Results for CC1(C)CC(=O)C2=C(C1)O[C@@]1(CCCCN3C(=O)c4ccccc4C3=O)Cc3ccccc3C2O1 ?
Sfp inh: 3%

What do the screens show for `O=C(c1ccc(S(=O)(=O)N2CCCCCC2)cc1)N1CCC(CN2C(=O)c3cccc4cccc(c34)C2=O)CC1`?
TCR act: 1%; uPA surface inh: -12%; Sfp inh: 13%; ClpP mod: 28µM*

What do the screens show for `N#Cc1ccc(N=c2ssnc2Cl)cc1`?
TCR act: -1%; uPA surface inh: 4%; Sfp inh: 8.9µM*; ClpP mod: 1%

What do the screens show for `O=C(O)CSc1nnc(Cc2ccccc2)n1Cc1ccccc1`?
Sfp inh: 3%; ClpP mod: 1%

Results for CCOC(=S)SCC(=O)Nc1nccs1 ?
uPA surface inh: -7%; Sfp inh: 71µM*; ClpP mod: -28%

What do the screens show for `CN(C)c1ccc(/C=C/c2c3ccccc3cc[n+]2[O-])cc1`?
ClpP mod: 0%

Results for O=C(COC(=O)c1cc(F)c(F)cc1Cl)NC1CC1 ?
TCR act: 8%; uPA surface inh: 0%; Sfp inh: 3%; ClpP mod: 1%

Results for OCC1OCOC2C(CO)OCOC12 (stereo not drawn) ?
TCR act: -9%; uPA surface inh: 2%; ClpP mod: 2%

Results for O=c1c2sccc2n(Cc2cc(=O)n3ccccc3n2)c(=O)n1-c1cccc(C(F)(F)F)c1 ?
ClpP mod: 4%

How did O=C(NCCc1ccccc1)c1cnc2sc(N3CCCCC3)nn2c1=O do in these assays?
ClpP mod: 4%

What do the screens show for `Cc1ccc(Nc2nc(-c3c(C)nc4ccccn34)cs2)cc1`?
TCR act: 8%; uPA surface inh: -11%; Sfp inh: 45µM*; ClpP mod: 28µM*

Results for Cc1c(O)c(CN2CCCC2)cc2c3c(c(=O)oc12)CCC3 ?
TCR act: -7%; uPA surface inh: 10%; Sfp inh: -14%; ClpP mod: inconclusive

How did CCCC(=O)Nc1cccc(NC(=O)c2cccc([N+](=O)[O-])c2C)c1 do in these assays?
TCR act: 8%[46.1 µM]; uPA surface inh: 3%; Sfp inh: 6%; ClpP mod: 11µM*

What do the screens show for `CCOC(=O)C1=C(C)N(c2ccc(OC)cc2)C(=O)/C1=C\c1ccc(O)c(OCC)c1`?
TCR act: 0%; uPA surface inh: inconclusive; Sfp inh: 20µM*; ClpP mod: -2%

How did Cc1oc(-c2cccc(Cl)c2)nc1CS(=O)(=O)CC(=O)NCCCN1CCOCC1 do in these assays?
TCR act: 8%; uPA surface inh: -1%; Sfp inh: 1%; ClpP mod: -8%

What do the screens show for `COc1cc(/C=C2\SC(=Nc3ccccc3)N(CCc3c[nH]c4ccccc34)C2=O)ccc1OC(C)C(=O)O` (stereo not drawn)?
TCR act: -2%[46.1 µM]; uPA surface inh: 3%; Sfp inh: -27%; ClpP mod: 0%

Results for FC(F)(F)c1nc2ccccc2n2c(-c3ccc(Cl)cc3)nnc12 ?
TCR act: 0%; uPA surface inh: -10%; Sfp inh: 16%; ClpP mod: 13µM*

How did Fc1ccccc1Nc1nc2c(s1)CCc1ccccc1-2 do in these assays?
TCR act: 6%[46.1 µM]; Sfp inh: 3.2µM*

How did CCCOc1ccc(CNC(=O)c2[nH]c3cc(OC)ccc3c2Sc2ccccc2)cc1 do in these assays?
ClpP mod: -8%

What do the screens show for `COC(=O)c1ccnc(/C=N/O)c1`?
TCR act: 6%[46.1 µM]; uPA surface inh: 10%; Sfp inh: 50µM*; ClpP mod: 0%

Results for COc1cc2c(c3ccccc13)CCCC2=O ?
TCR act: 4%; uPA surface inh: 2%; ClpP mod: 28µM*

Results for CCOC(=O)CCCCCC(=O)Nc1ccc2c(c1)C(=O)N([C@@H](C)CO)C[C@@H](C)[C@H](CN(C)S(=O)(=O)c1cccs1)OCCCC[C@H](C)O2 ?
ClpP mod: 1%

What do the screens show for `COc1ccc(-c2nsc(SCC(=O)Nc3cc(C)on3)n2)cc1`?
TCR act: 1%; uPA surface inh: 3%; Sfp inh: 16µM*; ClpP mod: 1%

What do the screens show for `Cc1cccc(/C=C/C(=O)c2cc(Br)ccc(=O)c2O)c1`?
TCR act: 16%; uPA surface inh: -16%; Sfp inh: 14µM*; ClpP mod: 1%

Results for Cc1ccc(S(=O)(=O)c2ccc([N+](=O)[O-])cn2)cc1 ?
TCR act: -1%; uPA surface inh: -6%; Sfp inh: inconclusive

How did O=C(Nc1ccc(C(=O)N2CCC(N3CCOCC3)CC2)cc1)c1ccc(Br)o1 do in these assays?
TCR act: 7%; uPA surface inh: 11%; ClpP mod: 0%

What do the screens show for `N#Cc1nc(-c2ccc(COc3ccc(Cl)cc3)o2)oc1N1CCN(c2ccccc2)CC1`?
ClpP mod: -8%
